From PubChem BioAssay AID1159580 (chemical genetic matrix, 2015)
“And” between values parts separate entries of the source, which are not always exact repeats. Equal entries are not always repeated. About 2,000 (36%) of roughly 5,500 compounds were called active. Inconclusive results (about 18%) are left out. Rule as the data show it: active = normalized growth mostly below about 0.91 (no sharp cut-off); inconclusive = no clear call, values can overlap the other calls; inactive = mostly above about 0.92. This is one part of the list.

Assay: chemical genetic growth profiling, strain panel (AID 1159580);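 also: tested at 20 µM; growth read once vehicle control cultures reached saturation at 30 °C; 1 = growth at the plate median or of vehicle wells; lower values mean less growth of the strain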
Conditions: S. cerevisiae deletion strains, growth OD

Measured: normalized growth

CN(C)CCOC(C)(c1ccccc1)c1ccccn1 (centres undefined)
inactive: locus YAL021C, strain ccr4, active compounds read low 1.03 | locus YAL026C, strain drs2, active compounds read low 1 | locus YAL030W, strain snc1, active compounds read low 0.993 | locus YAL040C, strain CLN3, active compounds read low 0.998 | locus YBL061C, strain skt5, active compounds read low 1 | locus YBR009C, strain hhf1, active compounds read low 1 | locus YBR021W, strain FUR4, active compounds read low 1.01 | locus YBR023C, strain chs3, active compounds read low 1.01 | locus YBR171W, strain sec66, active compounds read low 1 | locus YBR229C, strain ROT2, active compounds read low 1.01 | locus YBR231C, strain swc5, active compounds read low 1 | locus YBR279W, strain paf1, active compounds read low 1.01 | locus YCL011C, strain gbp2, active compounds read low 1 | locus YCL016C, strain dcc1, active compounds read low 1.01 | locus YCL029C, strain bik1, active compounds read low 0.958 | locus YCL061C, strain MRC1 (second series), active compounds read low 1.01 | locus YCL061C, strain MRC1, active compounds read low 1.01 | locus YCL069W, strain vba3, active compounds read low 1.02 | locus YCR088W, strain abp1, active compounds read low 1.02 | locus YDL005C, strain med2, active compounds read low 1.01 | locus YDL035C, strain GPR1, active compounds read low 1.02 | locus YDL040C, strain nat1, active compounds read low 1.01 | locus YDL074C, strain BRE1, active compounds read low 0.977 | locus YDL101C, strain DUN1, active compounds read low 0.989 | locus YDL185W, strain tfp1, active compounds read low 0.953 | locus YDL192W, strain arf1, active compounds read low 0.99 | locus YDR001C, strain nth1, active compounds read low 1.01 | locus YDR069C, strain doa4, active compounds read low 0.975 | locus YDR101C, strain arx1, active compounds read low 0.993 | locus YDR137W, strain rgp1, active compounds read low 0.991 | locus YDR150W, strain NUM1, active compounds read low 1 | locus YDR159W, strain sac3, active compounds read low 0.928 | locus YDR162C, strain NBP2, active compounds read low 0.998 | locus YDR195W, strain ref2 0.995 | locus YDR297W, strain sur2, active compounds read low 0.973 | locus YDR318W, strain mcm21, active compounds read low 0.981 | locus YDR334W, strain swr1, active compounds read low 1.01 | locus YDR335W, strain msn5, active compounds read low 0.985 | locus YDR363W, strain ESC2, active compounds read low 0.994 | locus YDR388W, active compounds read low 0.989 | locus YDR392W, strain spt3, active compounds read low 0.974 | locus YDR502C, strain sam2, active compounds read low 0.998 | locus YEL003W, strain gim4, active compounds read low 1.01 | locus YEL037C, strain rad23, active compounds read low 1.01 | locus YEL061C, strain CIN8 (second series), active compounds read low 1.01 | locus YEL061C, strain CIN8, active compounds read low 0.991 | locus YER002W, strain NOP16, active compounds read low 1 | locus YER015W, strain faa2, active compounds read low 1.01 | locus YER016W, strain bim1, active compounds read low 1.01 | locus YER110C, active compounds read low 0.961 | locus YER111C, strain swi4, active compounds read low 1.02 | locus YER155C, strain BEM2 (second series), active compounds read low 0.99 | locus YER155C, strain BEM2, active compounds read low 0.994 | locus YER167W, strain BCK2, active compounds read low 0.986 | locus YFR010W, strain ubp6, active compounds read low 1.02 | locus YGL078C, strain dbp3, active compounds read low 0.981 | locus YGL086W, strain mad1, active compounds read low 1.01 | locus YGL167C, strain pmr1, active compounds read low 1 | locus YGL173C, strain kem1, active compounds read low 1.03 | locus YGL227W, strain vid30, active compounds read low 0.997 | locus YGL240W, strain doc1, active compounds read low 1 | locus YGL248W, strain PDE1, active compounds read low 0.979 | locus YGL253W, strain hxk2, active compounds read low 1.01 | locus YGR135W, strain pre9, active compounds read low 0.951 | locus YGR229C, strain SMI1, active compounds read low 0.995 | locus YGR252W, strain gcn5, active compounds read low 0.994 | locus YHR013C, strain ard1, active compounds read low 0.986 | locus YHR027C, strain rpn1, active compounds read low 1.01 | locus YHR030C, strain SLT2, active compounds read low 1 and 1.04 | locus YHR079C, strain IRE1 (second series), active compounds read low 0.974 | locus YHR079C, strain IRE1, active compounds read low 1.03 | locus YHR094C, strain hxt1, active compounds read low 0.985 | locus YHR129C, strain ARP1, active compounds read low 1 | locus YHR142W, strain chs7, active compounds read low 1.03 | locus YHR200W, strain rpn10, active compounds read low 0.983 | locus YIL066C, strain RNR3, active compounds read low 0.995 | locus YIL073C, strain SPO22, active compounds read low 0.924 | locus YIL125W, strain kgd1, active compounds read low 0.992 | locus YIR030C, strain dcg1, active compounds read low 0.96 | locus YJL092W, strain hpr5, active compounds read low 1.02 | locus YJL095W, strain BCK1 (second series), active compounds read low 0.983 | locus YJL095W, strain BCK1, active compounds read low 0.955 and 1.03 | locus YJL115W, strain asf1, active compounds read low 1.01 | locus YJL129C, strain trk1, active compounds read low 1.03 | locus YJL134W, strain LCB3, active compounds read low 1 | locus YJL154C, strain vps35, active compounds read low 1.01 | locus YJL164C, strain tpk1, active compounds read low 1.01 | locus YJL166W, strain qcr8, active compounds read low 1 | locus YJL168C, strain set2, active compounds read low 0.991 | locus YJL187C, strain SWE1 (second series), active compounds read low 0.977 | locus YJL187C, strain SWE1, active compounds read low 0.999 | locus YJR043C, strain POL32, active compounds read low 1.04 | locus YJR066W, strain TOR1, active compounds read low 0.941 | locus YJR075W, strain HOC1, active compounds read low 0.974 | locus YKL009W, strain mrt4, active compounds read low 0.954 | locus YKL068W, active compounds read low 0.983 | locus YKL085W, strain MDH1 (second series), active compounds read low 0.971 | locus YKL085W, strain MDH1, active compounds read low 0.971 | locus YKL160W, strain elf1, active compounds read low 0.988 | locus YKR001C, strain vps1, active compounds read low 0.976 | locus YKR026C, strain gcn3, active compounds read low 1 | locus YKR091W, strain srl3, active compounds read low 1.01 | locus YLL001W, strain dnm1, active compounds read low 1.02 | locus YLL026W, active compounds read low 1 | locus YLL041C, strain sdh2, active compounds read low 0.963 | locus YLR027C, strain aat2, active compounds read low 0.997 | locus YLR039C, strain RIC1, active compounds read low 0.989 | locus YLR058C, strain SHM2, active compounds read low 0.993 | locus YLR102C, strain apc9, active compounds read low 0.976 | locus YLR113W, strain HOG1, active compounds read low 1.07 | locus YLR221C, strain rsa3, active compounds read low 1.01 | locus YLR258W, strain gsy2, active compounds read low 0.985 | locus YLR262C, strain YPT6 (second series), active compounds read low 1.05 | locus YLR262C, strain YPT6, active compounds read low 0.939 | locus YLR268W, strain sec22, active compounds read low 0.983 | locus YLR320W, strain mms22, active compounds read low 0.984 | locus YLR330W, strain CHS5, active compounds read low 0.995 | locus YLR342W, strain FKS1 (second series), active compounds read low 1.07 | locus YLR342W, strain FKS1, active compounds read low 1.02 | locus YLR357W, strain rsc2, active compounds read low 1.02 | locus YLR370C, strain arc18, active compounds read low 0.967 | locus YLR371W, strain rom2, active compounds read low 0.97 | locus YLR384C, strain iki3, active compounds read low 0.996 | locus YLR418C, strain cdc73, active compounds read low 0.98 | locus YML016C, strain PPZ1, active compounds read low 1 | locus YML032C, strain rad52, active compounds read low 0.997 | locus YML120C, strain ndi1, active compounds read low 0.995 | locus YML124C, strain tub3, active compounds read low 0.985 | locus YMR058W, strain fet3, active compounds read low 1.03 | locus YMR078C, strain ctf18, active compounds read low 0.963 | locus YMR125W, strain sto1, active compounds read low 1 | locus YMR129W, active compounds read low 0.982 | locus YMR205C, strain PFK2, active compounds read low 0.992 | locus YMR223W, strain ubp8, active compounds read low 0.966 | locus YMR231W, strain pep5, active compounds read low 1.01 | locus YMR263W, strain SAP30, active compounds read low 0.991 | locus YMR307W, strain GAS1, active compounds read low 1.04 and 0.992 | locus YNL067W, strain RPL9B, active compounds read low 0.967 | locus YNL071W, strain lat1, active compounds read low 1.01 | locus YNL175C, strain NOP13, active compounds read low 0.992 | locus YNL183C, strain NPR1, active compounds read low 1 | locus YNL197C, strain WHI3, active compounds read low 0.982 | locus YNL209W, strain ssb2, active compounds read low 1.02 | locus YNL224C, strain SQS1, active compounds read low 1 | locus YNL233W, strain BNI4, active compounds read low 0.986 | locus YNL248C, strain rpa49, active compounds read low 1.04 | locus YNL250W, strain rad50, active compounds read low 0.984 | locus YNL271C, strain bni1, active compounds read low 0.987 | locus YNL298W, strain CLA4, active compounds read low 0.989 | locus YNL307C, strain MCK1, active compounds read low 0.983 | locus YNL322C, strain KRE1 (second series), active compounds read low 1.01 | locus YNL322C, strain KRE1, active compounds read low 0.994 | locus YNR049C, strain mso1, active compounds read low 0.962 | locus YNR052C, strain pop2, active compounds read low 0.977 | locus YOL012C, strain htz1 0.665 | locus YOL147C, strain pex11, active compounds read low 0.984 | locus YOR001W, strain rrp6, active compounds read low 1.03 | locus YOR061W, strain CKA2, active compounds read low 0.996 | locus YOR069W, strain VPS5, active compounds read low 0.999 | locus YOR070C, strain gyp1, active compounds read low 1 | locus YOR080W, strain dia2, active compounds read low 1.01 | locus YOR083W, strain WHI5 (second series), active compounds read low 0.984 | locus YOR083W, strain WHI5, active compounds read low 0.973 | locus YOR106W, strain vam3, active compounds read low 1.02 | locus YOR136W, strain idh2, active compounds read low 0.983 | locus YOR144C, strain elg1, active compounds read low 0.993 | locus YOR184W, strain ser1, active compounds read low 0.959 | locus YOR231W, strain MKK1, active compounds read low 1.07 | locus YOR265W, strain rbl2, active compounds read low 0.999 | locus YOR270C, strain vph1, active compounds read low 1.07 | locus YOR290C, strain snf2, active compounds read low 1.01 | locus YOR316C, strain cot1, active compounds read low 0.975 | locus YPL051W, strain arl3, active compounds read low 1 | locus YPL055C, strain LGE1, active compounds read low 0.992 and 1.03 | locus YPL078C, strain atp4, active compounds read low 1 | locus YPL106C, strain sse1, active compounds read low 0.98 | locus YPL240C, strain hsp82, active compounds read low 0.977 | locus YPL241C, strain CIN2, active compounds read low 0.999 | locus YPL256C, strain CLN2, active compounds read low 1.03 | locus YPR119W, strain clb2, active compounds read low 0.98 | locus YPR141C, strain kar3, active compounds read low 0.971 | locus YPR163C, strain tif3, active compounds read low 0.977 | locus YPR167C, strain met16, active compounds read low 0.98 | strain wtn01, active compounds read low 0.996
